Bioassay records (PubChem)
RMI-FANCM inh – blocks RMI1/RMI2 complex binding to FANCM MM2 peptide; AID 1159607; 0.58% of 70,000 active; FP signal (polarization) at 33 µM; Fluorescence polarization, RMI core complex with F-MM2 peptide; stronger effect = lower value; in the data active means FP signal below about 40
Active calls of the source: *; ! = a repeat was not active. The entries come from a sample that favours hits as a whole.

SMILES | RMI-FANCM inh
CS(=O)(=O)N1CCCC(C(=O)Nc2sc3c(c2C(N)=O)CCC3)C1 (stereo not drawn) | 65
COc1ccc(CCS(=O)(=O)NCC2CCN(Cc3ccccc3)CC2)cc1 | 77
COc1ccc(/C=N\Nc2nc(-c3cccs3)cs2)cc1 | 61
COc1ccc(S(=O)(=O)NCc2ccco2)cc1C(=O)O | 1*
CC1(C)CC(=O)c2c(nc3sc(C(=O)NCC4CCCO4)c(N)c3c2-c2ccccc2)C1 (stereo not drawn) | 53
COc1cc(C(=O)Oc2c(Cl)cc(Cl)cc2C=Nc2cc(C)c(C)cc2C)cc(OC)c1OC | 97
COC(OC)c1ccc2c(N)c(C(=O)Nc3ccc(C(F)(F)F)cc3)sc2n1 | 39*
CCOC(=O)c1c(NC(=S)NC(=O)c2ccc(C(=O)OC)cc2)sc(OC(=O)CC)c1C | 87
COc1ccc(C2c3sc(=O)[nH]c3SC3C4CC(C5C(=O)N(c6ccccc6)C(=O)C45)C23)cc1 (stereo not drawn) | 56
O=C(Nc1ccc(-c2nc3cccnc3s2)cc1)c1ccco1 | 155
COc1cccc(CSc2nc(CC(=O)NC3CC3)cc(=O)[nH]2)c1 | 54
N#C/C(=C\c1cn[nH]c1-c1ccccc1)c1nc2ccccc2s1 | 68
O=C(c1ccc2c(c1)OCCO2)N1CCCCC1 | -20*
O=C(Nc1ccc(S(=O)(=O)N2CCOCC2)cc1)c1ccc(Cl)cc1 | 55
CCN1CCc2c(sc(NC(=O)c3ccnn3C)c2C(N)=O)C1 | 68
Fc1ccc2nc(Nc3nnc(-c4ccco4)o3)sc2c1 | 80
CC(C)Oc1ccccc1Oc1ccc(N)cn1 | 50
O=C(CSc1ccc2nnc(CCNC(=O)c3ccccc3)n2n1)Nc1ccccc1C(F)(F)F | 59
COC(=O)c1sc(-c2ccccc2)cc1NC(=O)c1ccccc1I | 61
COc1cc(O)c2c(=O)c(-c3ccc(O)cc3)coc2c1 | 51
COc1ccc(CCC(=O)Nc2cc(-c3ccco3)nn2-c2nc(C)c(C)c(=O)[nH]2)cc1 | 41
COc1ccc(Cl)cc1C(=O)Nn1cnc2c(cnn2-c2ccccc2)c1=O | 54
COc1ccc(C(=O)CSc2cc(C)c(C#N)c3nc4ccccc4n23)cc1OC | 30*
O=C(NCC(O)c1ccccc1)C1CCC1 (stereo not drawn) | 55
CCOC(=O)C(=O)Nc1c(C)nc2ccc(C)cn2c1=O | 55
SMILES | RMI-FANCM inh
COC(=O)c1ccc2c(=O)n(CCCC(=O)NCc3ccc(F)cc3)c(=S)[nH]c2c1 | 67
C/C=C/C(=O)Nc1cc(C)nn1-c1nc2c(c(=O)[nH]1)CCC2 | 70
CCN1CCC[C@H]1CNC(=O)c1c(OC)ccc(Br)c1OC | 59
COC(=O)c1sc(-c2ccccc2)cc1NC(=O)c1cc2c(ccc3ccccc32)oc1=O | 31*
O=C(O)c1nccnc1-c1nc2ccccc2c(=O)[nH]1 | 56
CC(=O)ON1C(=O)c2cccc3cccc(c23)C1=O | 52
CNc1nn(CC(=O)NCc2ccc(Cl)cc2)c(N)c1-c1nc(-c2ccc(Cl)cc2)no1 | 83
CCN(CC)CCN(C(=O)CCS(=O)(=O)c1ccccc1)c1nc2cc3c(cc2s1)OCCO3 | 97
CC(C)c1cc(=O)[nH]c(-n2nc(-c3cccs3)cc2NC(=O)/C=C\c2ccc3c(c2)OCO3)n1 | 26*
Cc1ccsc1C1C2=C(CCCC2=O)Nc2c1c(=O)n(C)c(=O)n2C (stereo not drawn) | 55
COC(=O)/C(C#N)=C/c1ccc(SC)s1 | 32*
CCOC(=O)Cn1c(-c2cccnc2)nc(-c2ccccc2)c1-c1ccccc1 | 62
COc1nn(C)cc1C(=O)Nc1ccc(C(F)(F)F)cc1 | 57
O=[N+]([O-])c1ccccc1S(=O)(=O)NCCOc1cccc(C(F)(F)F)c1 | 60
CC(C)(C)OC(=O)N1CCN(C(=O)Nc2ccc(OC(F)(F)F)cc2)CC1 | 59
CCOc1ccc(S(=O)(=O)Nc2cc(-c3c(O)ccc4ccccc34)c(O)c3ccccc23)cc1 | 56
Oc1ccc(Cl)cc1C=Nc1cccc(C(F)(F)F)c1 | 50
O=C(Nc1nc(-c2cc(Cl)sc2Cl)cs1)c1ccc([N+](=O)[O-])s1 | 28*
COc1ccc(Nc2nc3ccccc3nc2NS(=O)(=O)c2ccc(NC(C)=O)cc2)cc1 | 7*!
COc1cccc2cc(C(=O)Nc3nc(-c4cc5cccc(OC)c5o4)cs3)oc12 | 74
O=C(O)C1CCCN1C(=O)c1cccs1 (stereo not drawn) | 62
O=C(NCCCCN1CCOC(c2ccccc2)C1)C(=O)Nc1ccc(F)cc1 (stereo not drawn) | 81
Cn1nnc2c(=O)n(CC(=O)NCc3ccccc3Cl)cnc21 | 64
Cc1c(-c2nc(-c3cccc(Cl)c3)cs2)nnn1-c1cccc(Cl)c1 | 69
COc1ccc(-c2nn(-c3ccccc3)cc2/C=C2\SC(=O)NC2=S)cc1 | 27*
SMILES | RMI-FANCM inh
O=c1/c(=C/c2ccccc2)sc2nnc(-c3ccc(Cl)cc3)n12 | 52
CN(C)c1ccc(C2=CC(C3CC3)=C(C#N)C(=C(C#N)C#N)N2)cc1 | 31*
Cc1cccc(NC(=O)CC2SC(=O)N(c3ccc(F)cc3)C2=O)c1 (stereo not drawn) | 67
COCCN1CCCc2ccc(NS(=O)(=O)c3cc(Cl)ccc3C)cc21 | 64
O=C(Nc1ccccc1Cl)c1csc2c1CCCC2 | 65
CC1=C(C)CC2C(=O)N(C(Cc3ccccc3)C(=O)O)C(=O)C2C1 (stereo not drawn) | 57
CC1(C)CC2C1CCC1(C)OC2(C)CCC1O (stereo not drawn) | -8*
CC(C)N1CCc2c(sc(NC(=O)Cc3ccc(F)cc3)c2-c2nc3ccccc3s2)C1 | 500
O=C1N=C(N2CCN(c3ccccc3F)CC2)S/C1=C\c1cccnc1 | 66
O=C(Nc1cccc(C(F)(F)F)c1)c1ccc([N+](=O)[O-])o1 | 52
Cc1ccc2nc(N3C(=O)c4cccc5cccc(c45)C3=O)sc2c1 | 68
Cc1cc(-c2ccccc2)nc2oc3c(SCC(=O)c4ccc(-c5ccccc5)cc4)ncnc3c12 | 32*
O=C1NC(=Nc2ccccc2)S/C1=C/C=C/c1ccco1 | 27*
CC(=O)c1cccc(N2C(=O)c3cccc([N+](=O)[O-])c3C2=O)c1 | 29*
O=C(O)/C=C/C(=O)N1CCCN(c2ncccc2C(F)(F)F)CC1 | 53
COc1ccc(C)cc1S(=O)(=O)Nc1ccc2nc(C)n(-c3ccc(F)cc3)c(=O)c2c1 | 58
CC1(C)C2CC[C@]3(C)C(C(=O)C=C4[C@H]5C[C@@](C)(C(=O)O)CC[C@]5(C)CC[C@]43C)[C@@]2(C)CC[C@@H]1O (stereo partly drawn) | 53
Cc1ccc2oc(C(=O)N3c4ccccc4CC3C)cc2n1 (stereo not drawn) | 58
COc1cc(/C=C/C(=O)NCCOc2cc(N3CCOCC3)ncn2)cc(OC)c1OC | 62
COC(=O)C1=C(C)NC(C)=C(C(=O)OC(C)C)C1c1cccc2nonc12 (stereo not drawn) | 58
COc1ccc(Cc2nc3ccccc3[nH]2)cc1 | 62
CCOc1ccc(NC(=O)Cn2c(=O)n(Cc3cccs3)c(=O)c3ncccc32)cc1 | 64
COc1cc(Br)cc(C=Nc2ccccc2O)c1O | 56
CCOC(=O)c1sc(NC(=O)c2cc(=O)c3ccccc3o2)cc1C | 62
O=C(Cc1csc(SCc2ccc(Br)cc2)n1)NC1CCCC1 | 66
SMILES | RMI-FANCM inh
Nc1c(C(=O)N2CCOCC2)sc(=S)n1-c1ccccc1F | 64
CCOC(=O)CN1C(=O)SC(Nc2ccc(C(=O)O)cc2)C1=O (stereo not drawn) | 57
CCOc1ccc(-c2nnc3sc(/C=C/c4cccs4)nn23)cc1 | 99
O=[N+]([O-])c1cccc(S(=O)(=O)Oc2ccc3oc4ccccc4c3c2)c1 | 59
CCN1CCC[C@H]1CNC(=O)c1cc(S(N)(=O)=O)ccc1OC | 22*!
O=C(O)c1ccc(C(=O)O)c([N+](=O)[O-])c1 | 60
O=c1nc2s/c(=C/c3ccccn3)c(=O)n2nc1-c1ccccc1 | 21*
